Inconclusive results are not listed. Active and inactive are the calls of the source. The calls were made as follows: active = hit-call score of the fitted dose curve at least 0.9, where 1 is the maximum; inconclusive = response in the unintended direction; inactive = score below 0.9.
biological target: rat Opioid Receptor, Non-selective Binding, Oprm1 (gene 25601) (UniProt P33535); experiment: NVS_GPCR_rOpiate_NonSelective: NovaScreen (NVS) G Protein-Coupled Receptor Assay for rat Opioid Receptor, Non-selective Binding (AID 2283318)
How it was run: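 Rat forebrain membranes, cell-free radioligand binding with filter-based scintillation counting, read 1.5 h after dosing. Primary screen in duplicate at 25 uM; actives retested in concentration series. Loss of signal versus DMSO baseline scored.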

Chain of rat Opioid Receptor, Non-selective Binding, Oprm1 (gene 25601) (P33535 whole entry, looked up): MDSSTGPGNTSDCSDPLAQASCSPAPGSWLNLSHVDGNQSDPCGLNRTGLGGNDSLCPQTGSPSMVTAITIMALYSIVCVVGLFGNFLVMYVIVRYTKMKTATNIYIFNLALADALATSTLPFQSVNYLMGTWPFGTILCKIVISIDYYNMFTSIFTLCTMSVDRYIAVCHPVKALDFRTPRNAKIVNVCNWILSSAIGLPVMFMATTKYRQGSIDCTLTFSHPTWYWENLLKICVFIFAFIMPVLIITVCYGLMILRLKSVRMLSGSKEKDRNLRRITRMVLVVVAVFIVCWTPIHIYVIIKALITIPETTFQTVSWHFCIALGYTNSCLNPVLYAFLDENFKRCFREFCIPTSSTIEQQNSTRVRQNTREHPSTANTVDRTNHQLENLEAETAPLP

| Compound | outcome | AC50 |
| --- | --- | --- |
| Clc1ccccc1C(c1ccccc1)(c1ccccc1)n1ccnc1 | inactive | – |
| c1ccc(C[n+]2cccc3ccccc32)cc1 | – | 14.5 µM (active) |
| CCN(CC)C(=O)c1cc(S(=O)(=O)Cc2ccccc2)c(N2CCC(c3ccccc3)CC2)cc1N(CC)CCN(C)C | inactive | – |
| Cc1occc1C(=O)Nc1ccc(C(=O)N2CCC(F)(F)/C(=C\C(=O)N3CCC(N4CCCCC4)CC3)c3ccccc32)cc1 | – | 5.85 µM (active) |
| CC/C(=C(/CC)c1ccc(O)cc1)c1ccc(O)cc1 | – | 12 µM (active) |
| O=c1[nH]sc2ccccc12 | – | 19.6 µM (active) |
| COc1cccc([C@H](O)C2CCN(CCc3ccc(F)cc3)CC2)c1OC | – | 6.91 µM (active) |
| CN(C[C@@H](CC[N+]12CCC(C3CCCCC3)(CC1)CC2)c1ccc(Cl)c(Cl)c1)C(=O)c1cc(C(F)(F)F)cc(C(F)(F)F)c1 | – | 35.5 µM (active) |
| CCN(Cc1cccnc1)C(=O)c1cccc(Cl)c1[C@]1(C)C(=O)N(Cc2ccc(OC)cc2OC)c2ccc(Cl)cc21 | – | 5.25 µM (active) |
| O=C1c2ccccc2C(=O)N1CCc1noc(-c2ccc(CN3CCCCCC3)s2)n1 | – | 21.1 µM (active) |
| COc1ccc2cc(S(=O)(=O)N[C@H](CC(=O)N[C@H](Cc3ccc(CN4[C@H](C)CCC[C@@H]4C)cc3)C(=O)N(C)C(C)C)c3ccc4c(c3)OCO4)ccc2c1 | – | 17.7 µM (active) |
| O=C(O)Cc1cc(I)c(Oc2ccc(O)c(I)c2)c(I)c1 | inactive | – |
| CN(C)C(=O)C1(N2CCCCC2)CCN(CC[C@@]2(c3ccc(Cl)c(Cl)c3)CN(C(=O)c3ccccc3)CCO2)CC1 | – | 1.73 µM (active) |
| CN(C)c1ccc(C(=C2C=CC(=[N+](C)C)C=C2)c2ccc(N(C)C)cc2)cc1 | – | 2.21 µM (active) |
| Clc1cc(Cl)c2c(c1)N=C1CCCCCN1C2 | – | 7.31 µM (active) |
| NCc1cccc(C2CCN(C(=O)c3ccc(C#Cc4ccccc4F)o3)CC2)c1 | – | 12.1 µM (active) |

tested on: not listed separately; experiment: NVS_IC_rCaDHPRCh_L: NovaScreen (NVS) Ion Channel Assay for rat Calcium Channel, Type L, Dihydropyridine Site (CaDHPRCh_L) (AID 2283320)
How it was run: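 Radioligand binding to dihydropyridine site on rat cortical membranes, filter-based scintillation counting, 1 h after dosing. Screened in duplicate at 25 uM; actives rerun in concentration-response up to 50 uM. Loss of signal versus DMSO baseline.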

| Compound | AC50 |
| --- | --- |
| COc1cccc([C@H](O)C2CCN(CCc3ccc(F)cc3)CC2)c1OC | 25 µM (active) |
| CCOC(=O)O[C@H](C)OC(=O)c1ccc2c(c1)cc(C(=O)NC1CCN(C(C)C)CC1)n2Cc1cc(-c2ccc(Cl)s2)on1 | 9.36 µM (active) |
| CCCCCCCCN(C)CCCCCCCC | 16.4 µM (active) |
| CCN(Cc1cccnc1)C(=O)c1cccc(Cl)c1[C@]1(C)C(=O)N(Cc2ccc(OC)cc2OC)c2ccc(Cl)cc21 | 5.48 µM (active) |
| O=C1c2ccccc2C(=O)N1CCc1noc(-c2ccc(CN3CCCCCC3)s2)n1 | 6.2 µM (active) |
| COc1ccc2cc(S(=O)(=O)N[C@H](CC(=O)N[C@H](Cc3ccc(CN4[C@H](C)CCC[C@@H]4C)cc3)C(=O)N(C)C(C)C)c3ccc4c(c3)OCO4)ccc2c1 | 21.5 µM (active) |
| CN(C)C(=O)C1(N2CCCCC2)CCN(CC[C@@]2(c3ccc(Cl)c(Cl)c3)CN(C(=O)c3ccccc3)CCO2)CC1 | 0.655 µM (active) |
| CN(C)c1ccc(C(=C2C=CC(=[N+](C)C)C=C2)c2ccc(N(C)C)cc2)cc1 | 4.99 µM (active) |
| NCc1cccc(C2CCN(C(=O)c3ccc(C#Cc4ccccc4F)o3)CC2)c1 | 21.1 µM (active) |

biological target: Sodium channel protein type 1 subunit alpha (Rattus norvegicus) (UniProt P04774); experiment: NVS_IC_rNaCh_site2: NovaScreen (NVS) Ion Channel Assay for rat Sodium Channel, Site 2 (NaCh) (AID 2283322);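 also: hit means loss of radioligand binding signal relative to DMSO so AC50 marks displacement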
How it was run: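 Membranes: rat forebrain. Format: competitive radioligand displacement, filter separation, scintillation readout, 1 h exposure. Primary screen in duplicate at 25 uM; actives retested in concentration series.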

| Compound | AC50 | outcome |
| --- | --- | --- |
| Cc1cc(F)ccc1-c1cc(N2CC[C@@H](O)[C@H]2CO)ncc1N(C)C(=O)C(C)(C)c1cc(C(F)(F)F)cc(C(F)(F)F)c1 | 5.99 µM (active) | – |
| c1ccc(C[n+]2cccc3ccccc32)cc1 | 10.7 µM (active) | – |
| CCN(CC)C(=O)c1cc(S(=O)(=O)Cc2ccccc2)c(N2CCC(c3ccccc3)CC2)cc1N(CC)CCN(C)C | 0.419 µM (active) | – |
| Cc1occc1C(=O)Nc1ccc(C(=O)N2CCC(F)(F)/C(=C\C(=O)N3CCC(N4CCCCC4)CC3)c3ccccc32)cc1 | 4.89 µM (active) | – |
| CC[C@H](NC(=O)c1cc(F)ccc1NS(=O)(=O)c1cccc2cccnc12)c1ccccc1 | – | inactive |
| COc1cccc([C@H](O)C2CCN(CCc3ccc(F)cc3)CC2)c1OC | 3.64 µM (active) | – |
| NC(=O)c1nc(-c2cccc(-c3cc(F)ccc3OCC(F)(F)C(F)(F)F)c2)n[nH]1 | 0.574 µM (active) | – |
| CCOC(=O)O[C@H](C)OC(=O)c1ccc2c(c1)cc(C(=O)NC1CCN(C(C)C)CC1)n2Cc1cc(-c2ccc(Cl)s2)on1 | 9.62 µM (active) | – |
| CCCCCCCCN(C)CCCCCCCC | 11.8 µM (active) | – |
| CCN(Cc1cccnc1)C(=O)c1cccc(Cl)c1[C@]1(C)C(=O)N(Cc2ccc(OC)cc2OC)c2ccc(Cl)cc21 | 17.5 µM (active) | – |
| O=C1c2ccccc2C(=O)N1CCc1noc(-c2ccc(CN3CCCCCC3)s2)n1 | 13.4 µM (active) | – |
| COc1cc(C(=O)NC2CCN(C)CC2)ccc1Nc1ncc2c(n1)N(C1CCCC1)CC(F)(F)C(=O)N2C | 2.03 µM (active) | – |
| CCCCCCCCOC(=O)c1cc(O)c(O)c(O)c1 | 17.7 µM (active) | – |
| COc1ccc2cc(S(=O)(=O)N[C@H](CC(=O)N[C@H](Cc3ccc(CN4[C@H](C)CCC[C@@H]4C)cc3)C(=O)N(C)C(C)C)c3ccc4c(c3)OCO4)ccc2c1 | 5.03 µM (active) | – |
| CCCCCCCCCCCC[N+](C)(C)C | 13 µM (active) | – |
| CN(C)C(=O)C1(N2CCCCC2)CCN(CC[C@@]2(c3ccc(Cl)c(Cl)c3)CN(C(=O)c3ccccc3)CCO2)CC1 | 0.822 µM (active) | – |
| CN(C)c1ccc(C(=C2C=CC(=[N+](C)C)C=C2)c2ccc(N(C)C)cc2)cc1 | 0.263 µM (active) | – |
| CC(O)CC(C)(C)O (stereo not given) | – | inactive |
| Clc1cc(Cl)c2c(c1)N=C1CCCCCN1C2 | 6.64 µM (active) | – |
| NCc1cccc(C2CCN(C(=O)c3ccc(C#Cc4ccccc4F)o3)CC2)c1 | 2.68 µM (active) | – |
